According to PubChem BioAssay AID1018 (Sanford-Burnham Center for Chemical Genomics, 2008):
Screen size: about 200,000 compounds; about 15 (0.007%) were called active. The sample holds actives, similar compounds and a random draw of the others, so the mix is not that of the screen. A number with no mark means an inactive call. Rule as the data show it: active = displacement above about 50%; inactive = the rest.

Molecular target: E3 ubiquitin-protein ligase XIAP (Homo sapiens) (UniProt P98170)
Assay: small molecules displacing peptide from XIAP – biochemical, IAP family, fluorescence polarization (AID 1018)
Settings: XIAP BIR domain, at 20 µM, stronger effect = higher value

Chain of E3 ubiquitin-protein ligase XIAP (Homo sapiens) (P98170 whole entry, looked up): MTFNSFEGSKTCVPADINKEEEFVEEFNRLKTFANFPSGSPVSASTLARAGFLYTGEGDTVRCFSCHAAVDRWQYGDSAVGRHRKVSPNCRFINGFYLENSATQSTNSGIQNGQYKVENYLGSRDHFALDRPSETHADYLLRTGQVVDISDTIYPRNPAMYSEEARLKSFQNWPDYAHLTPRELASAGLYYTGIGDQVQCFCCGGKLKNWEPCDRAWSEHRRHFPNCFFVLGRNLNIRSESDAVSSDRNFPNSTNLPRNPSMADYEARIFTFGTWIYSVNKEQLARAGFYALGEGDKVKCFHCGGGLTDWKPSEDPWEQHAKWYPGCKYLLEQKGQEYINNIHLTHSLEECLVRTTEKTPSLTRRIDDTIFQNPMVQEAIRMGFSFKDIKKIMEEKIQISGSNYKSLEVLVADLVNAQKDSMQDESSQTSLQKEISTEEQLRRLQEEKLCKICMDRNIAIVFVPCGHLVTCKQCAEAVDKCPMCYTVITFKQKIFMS

| SMILES | displacement |
| --- | --- |
| O=C(COc1ccc(Cl)cc1[N+](=O)[O-])N/N=C/c1cccs1 | -10.2% |
| O=C(COC(=O)CCc1nc2ccccc2s1)Nc1cccc(S(=O)(=O)N2CCOCC2)c1 | -5.8% |
| CCOC(=O)CSC(=S)NC(=O)c1ccc(OC)cc1 | -1.6% |
| CCOC(=O)N1CCC(N2Cc3cccc(C(=O)Nc4ccc(OC)c(OC)c4)c3C2=O)CC1 | 1.9% |
| CCOc1ccccc1NC(=O)c1nc[nH]c1C(=O)Nc1ccccc1OCC | -4.1% |
| COCCNC(=O)NC(=O)COC(=O)c1ccc2[nH]c3c(c2c1)CCCC3 | -1.1% |
| CC(=O)C(C(C)=O)C1(O)C(=O)c2ccccc2C1=O | -3.4% |
| CCOC(=O)Nc1ccc(OC)cc1S(=O)(=O)N1CCCCC1 | -2.5% |
| COc1cc2nc(CN3CCN(S(=O)(=O)c4ccc(Cl)cc4)CC3)[nH]c(=O)c2cc1OC | -6.8% |
| CC(=O)OCCNc1cc(N2CCN(C)CC2)c2noc3c2c1C(=O)c1ccccc1-3 | -1.6% |
| COc1ccc(/C(O)=C2/C(=O)C(=O)N(CCN(C)C)C2c2cccnc2)cc1OC (stereo unspecified) | -8.8% |
| Cc1cc(=O)[nH]c(S/C=C/c2ccccc2)n1 | 0.7% |
| CCOC(=O)N1CCN(c2cc(NCCO)c([N+](=O)[O-])c3nonc23)CC1 | -2.9% |
| CCOC(=O)C1(CC2CC2)CCN(S(=O)(=O)/C=C/c2ccccc2)CC1 | -6.8% |
| O=C(CNC(=O)c1ccc(N2C(=O)c3ccccc3C2=O)cc1)OCC(=O)c1ccc(Cl)cc1 | 77.6% (active) |
| Cc1ccc(N=N/C(=C\O)C(=O)c2ccc(Cl)cc2)cc1 | -7.5% |
| Fc1cccc(Cn2cc(C(=S)N3CCOCC3)c3ccccc32)c1 | -4.3% |
| COc1cc(C)c(Cl)c(C)c1S(=O)(=O)NC1CC(C)(C)NC(C)(C)C1 | -4.7% |
| Cc1sc(N)c(C#N)c1C | -1.2% |
| CCNS(=O)(=O)c1ccc(Br)c(OC)c1 | -3.2% |
| O=C(Nc1cn(-c2ccccc2)nc1-c1ccc(Cl)cc1)c1ccccc1 | -8.1% |
| O=C(O)CCc1nc(-c2ccc(Cl)cc2)no1 | -3.7% |
| CN(C)CCNC(=O)c1ccccc1 | -5.4% |
| CC(/C=C1\SC(=S)N(NC(=O)c2ccccc2C)C1=O)=C\c1ccccc1 | -1.8% |

| SMILES | displacement |
| --- | --- |
| C=CC(=O)NCCCc1cc(C(C)(C)C)c(O)c(C(C)(C)C)c1 | -6.9% |
| Cc1cc(C(=O)NCc2ccc(C(=O)O)o2)c(C)o1 | -8.1% |
| Cc1ccc(NC(=O)c2ccc(Cl)nc2)cc1 | -3.5% |
| CC(=O)c1cc(-c2ccccc2)n(CC(=O)Nc2cc(C)cc(C)c2)c1C | -1% |
| CC(=O)COc1cc(C)cc2oc(=O)c(C)c(C)c12 | 61.1% (active) |
| Cc1ccc(-c2[nH]nc3c2C(c2ccccc2OC(=O)N2CCOCC2)C(C#N)=C(N)O3)cc1 (stereo unspecified) | 1.4% |
| CCOC(=O)C1(CC2CC2)CCN(Cc2ccc(O)c(Cl)c2)CC1 | -4.8% |
| CC(C)(C)n1nnnc1C(c1cccnc1)N1CCN(c2cccc(C(F)(F)F)c2)CC1 (stereo unspecified) | -2.9% |
| Cc1cc(NC(=O)COn2nnc3ccc(Cl)cc32)no1 | -5.1% |
| CCOC(=O)c1ccc(NC(=S)NCCCN2CCCCC2)cc1 | -4.4% |
| Cc1ccccc1NC(=O)Cc1c(O)c2ccccc2[nH]c1=O | -1.1% |
| O=C(CCCOc1ccccc1)Nc1ccc(S(=O)(=O)N2CCOCC2)cc1 | -4.6% |
| COc1ccc(CN2C(=O)c3cccnc3C2Nc2cc(Cl)c(OC)cc2OC)cc1 (stereo unspecified) | 9.6% |
| Cc1ccc(Cn2nnc3c(=O)[nH]c(C4CCN(S(=O)(=O)c5ccc(C)cc5)CC4)nc32)cc1 | -2% |
| CC1(C)NC(C)(C)c2nonc2/C1=N\O | -3.8% |
| CC(C)CNC(=O)NC(=O)COc1ncnc2sccc12 | -1.4% |
| O=C(c1ccc2c(=O)n(C3CCCC3)c(=S)[nH]c2c1)N1CCN(C2CCCCC2)CC1 | -21.2% |
| Cc1ccc(C)c2[nH]c(=O)c(CN(Cc3ccco3)C(=S)NCC3CCCO3)cc12 (stereo unspecified) | 0.3% |
| O=C(O)/C=C\C(=O)NCc1cccnc1 | -9.2% |
| COc1ccc(CN2C(=O)c3cccnc3C2Nc2cc(Cl)ccc2OC)cc1 (stereo unspecified) | 63.8% (active) |
| COC(=O)c1cc2n3ccccc3c(C)c(-c3ccccc3)c-2c1C(=O)OC | 72.2% (active) |
| O=C(c1ccc(F)cc1)N1CCCCC(Sc2nnnn2-c2ccccc2)C1=O (stereo unspecified) | -21.1% |
| Cc1sc2ncn(-c3ccccc3)c(=O)c2c1C | 4.2% |
| CN(C)CCCOC(=O)COc1ccc(C(C)(C)C)cc1 | -1.4% |

| SMILES | displacement |
| --- | --- |
| O=c1[nH]nc(CNc2ccc(OC(F)(F)F)cc2)c2ccccc12 | -3.9% |
| Cc1cccc(OCC(=O)NNC(=O)c2cccs2)c1 | -3.8% |
| O=C1c2ccccc2-c2onc3ccc(NCc4ccco4)c1c23 | 76.4% |
| O=C(COc1cccc(NC(=O)c2cccc([N+](=O)[O-])c2)c1)c1ccc(F)cc1 | 59.8% (active) |
| O=C(NC1CCCC1)C(c1ccncc1)N(Cc1ccco1)C(=O)c1ccc(-c2ccccc2)[nH]1 (stereo unspecified) | -0.5% |
| CCC/C=N/NC(=O)c1ccc(F)cc1 | -5.5% |
| CCOc1cc(N2CCOCC2)c(OCC)cc1NC(=O)CSc1ncccn1 | -8.5% |
| CCN1/C(=C/c2ccc3cc(C)ccc3[n+]2C)Sc2ccc3sccc3c21 | 72.1% (active) |
| CCCNC(=O)C12CCC(C)(c3nc4cc(C)c(C)cc4nc31)C2(C)C (stereo unspecified) | -3% |
| O=C(COC(=O)c1ccc[n+]([O-])c1)Nc1c(Br)cc([N+](=O)[O-])cc1Br | -4.5% |
| Cc1ccc(C2NC(=O)NC3=C2CCc2ccccc23)cc1 (stereo unspecified) | -5.1% |
| CN(C)S(=O)(=O)c1ccc(C(=O)Nc2ccnn2C2CCCCC2)cc1 | -3.3% |
| O=C(Nc1nnc(Cc2ccc(Cl)cc2)s1)C1CCCO1 (stereo unspecified) | -3.9% |
| CC(C)c1ccc(C2NC(=O)NC3=C2CCc2ccccc23)cc1 (stereo unspecified) | 52.5% (active) |
| CCOC(=O)c1c(C(=O)OCC)c(C)n(N2C(=O)CSC2=S)c1C | -39.5% |
| Cc1cc(C)c(NC(=S)N(CCN(C)C)Cc2cccs2)c(C)c1 | -10.6% |
| O=C(/C=C/c1ccco1)NCC(=O)N/N=C/c1ccccc1[N+](=O)[O-] | -3.9% |
| Cc1c(N)cccc1-n1cnnn1 | -4% |
| Cc1ccc(C(=O)Nc2ncc(C)s2)o1 | -3.4% |
| CC1CCN(S(=O)(=O)c2ccc(N/N=C(/C#N)C(N)=O)cc2)CC1 | -6.4% |
| N#Cc1nc(COc2ccccc2)oc1N1CCN(Cc2ccccc2)CC1 | 0.7% |
| S=C(Nc1ccc(Cl)cc1)N1CCN(C2CCCCC2)CC1 | -3.9% |
| COC(=O)c1c(Cl)c2n3ccccc3c(C)c(-c3ccccc3)c-2c1C(=O)OC | -0.6% |
| COc1ccc(C(=O)NC(=S)N2CC(C)OC(C)C2)cc1OC (stereo unspecified) | -1.8% |

| SMILES | displacement |
| --- | --- |
| CC(=O)Nc1ccccc1OCC(=O)NCCc1ccc(Cl)cc1Cl | -8.3% |
| CCOC(=O)N1CCN(c2cc(NCCC(=O)O)c3c4c(onc24)-c2ccccc2C3=O)CC1 | 67.3% (active) |
| O=C(CCCC(=O)OCC(Cl)=C(Cl)Cl)Nc1cccc(F)c1 | -3.5% |
| N=C1C(c2ccccc2)=C(O)CN1c1ccccc1N1CCOCC1 | -6.4% |
| Cc1ccc(C(NC(N)=O)c2ccccc2C)cc1 (stereo unspecified) | -1.9% |
| Cc1ccc(S(=O)(=O)N2CCOCC2)cc1NC(=O)COC(=O)c1ccccc1OCc1c(C)noc1C | 0.2% |
| CCCCCCCCNC(=O)c1cnsn1 | -0.1% |
| CCOc1cccc2cc(C(=O)N3CCc4ccccc43)c(=O)oc12 | -88.7% |
| Cc1ccc(Cn2cccc2C2=NC(C)CO2)cc1 (stereo unspecified) | -0.2% |
| COc1ccc(NC(=O)c2cc(OC)c(OC)cc2OC)c(S(=O)(=O)N2CCOCC2)c1 | -3.3% |
| CCN(CC)CCN(C(=O)c1c(F)cccc1F)c1nc2cc(C)cc(C)c2s1 | -3.6% |
| CCOC(=O)c1c(C)[nH]c(C)c1C(=O)CSc1nnc(-c2ccncc2)n1C | -0.3% |
| CCOC(=O)C1=C(C)NC(=NC)SC1c1ccccc1 (stereo unspecified) | -5% |
| Cn1c(=O)[nH]c(=O)c2c1nc(N1CCCCC1)n2CCSc1nc2ccccc2o1 | -3.9% |
| O=c1[nH]c2cc3c(cc2cc1CN(Cc1cccnc1)C(=S)NCc1ccco1)OCO3 | -8.9% |
| COc1cccc(C(=O)COc2cccc(NC(=O)c3cccc([N+](=O)[O-])c3)c2)c1 | -1.9% |
| CCCCCC(=O)N1CCN(CCN=CC2=C(O)CC(c3ccc(OC)c(OC)c3)CC2=O)CC1 (stereo unspecified) | -3.4% |
| CCN1/C(=C/c2ccc3cc(C)ccc3[n+]2CC)Sc2ccccc21 | -5.1% |
| Cn1nccc1C(=O)Nn1cnnc1 | 1.6% |
| CC1CN(CC(O)COC(c2ccccc2)c2ccccc2)CC(C)O1 (stereo unspecified) | -4.7% |
| CCC(C(=O)O/N=C(\N)c1ccc(Cl)cc1)c1ccccc1 (stereo unspecified) | -3.6% |
| CCNc1ccc2noc3c2c1C(=O)c1ccccc1-3 | -8.9% |
| O=C(Cn1cc2c(n1)CCCCC2)NC1CCN(Cc2ccccc2)CC1 | -4.9% |
| CCOC(=O)c1ccc(NC(=O)N2CCN(CCc3ccccc3)CC2)cc1 | -8.1% |
